According to ChEMBL document CHEMBL1961873, “Compounds: GSK PKIS; Assays: Nanosyn kinase panel” (2012):

Columns and labels:
[1] = molecular target: Tyrosine-protein kinase CSK (Homo sapiens) (UniProt P41240); conditions: at 1 µM;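 further: each value is an averaged inhibition reading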
[2] = molecular target: T1, Discoidin domain-containing receptor 2 (Homo sapiens) (UniProt Q16832); conditions: at 0.1 µM
T1 sequence (whole entry): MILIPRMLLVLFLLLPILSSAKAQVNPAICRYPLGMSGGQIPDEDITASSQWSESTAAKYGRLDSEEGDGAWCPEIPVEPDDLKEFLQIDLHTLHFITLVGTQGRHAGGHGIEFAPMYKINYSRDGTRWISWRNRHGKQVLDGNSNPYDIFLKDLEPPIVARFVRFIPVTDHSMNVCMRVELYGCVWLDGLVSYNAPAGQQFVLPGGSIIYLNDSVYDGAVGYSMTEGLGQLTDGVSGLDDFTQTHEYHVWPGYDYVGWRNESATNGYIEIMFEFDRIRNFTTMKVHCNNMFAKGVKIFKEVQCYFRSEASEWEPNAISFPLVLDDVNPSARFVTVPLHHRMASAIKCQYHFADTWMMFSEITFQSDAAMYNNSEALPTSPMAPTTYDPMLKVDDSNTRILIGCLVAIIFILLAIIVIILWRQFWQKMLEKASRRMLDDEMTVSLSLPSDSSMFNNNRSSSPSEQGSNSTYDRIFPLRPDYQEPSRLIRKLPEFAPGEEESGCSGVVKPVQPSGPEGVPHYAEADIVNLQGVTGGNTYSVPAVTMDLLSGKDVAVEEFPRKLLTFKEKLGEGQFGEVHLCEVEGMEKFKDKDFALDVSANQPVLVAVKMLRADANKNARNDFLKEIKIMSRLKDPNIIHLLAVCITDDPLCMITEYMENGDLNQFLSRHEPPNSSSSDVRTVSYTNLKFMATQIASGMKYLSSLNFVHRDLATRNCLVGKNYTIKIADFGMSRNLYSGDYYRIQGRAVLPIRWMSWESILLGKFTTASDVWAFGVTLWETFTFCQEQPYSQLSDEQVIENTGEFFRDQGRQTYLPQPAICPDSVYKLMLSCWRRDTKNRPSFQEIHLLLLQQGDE

[3] = molecular target: T1, Discoidin domain-containing receptor 2 (Homo sapiens); conditions: at 1 µM
[4] = molecular target: Epidermal growth factor receptor (Homo sapiens) (UniProt P00533); conditions: at 0.1 µM
[5] = molecular target: Epidermal growth factor receptor (Homo sapiens) (UniProt P00533); conditions: at 1 µM
[6] = tested on: Epidermal growth factor receptor (Homo sapiens), P00533 [L858R]; conditions: at 0.1 µM
[7] = tested on: Epidermal growth factor receptor (Homo sapiens), P00533 [L858R]; conditions: at 1 µM
[8] = tested on: Epidermal growth factor receptor (Homo sapiens), P00533 [L861Q]; conditions: at 0.1 µM
[9] = tested on: Epidermal growth factor receptor (Homo sapiens), P00533 [L861Q]; conditions: at 1 µM
[10] = tested on: Epidermal growth factor receptor (Homo sapiens), P00533 [T790M]; conditions: at 0.1 µM
[11] = tested on: Epidermal growth factor receptor (Homo sapiens), P00533 [T790M]; conditions: at 1 µM
[12] = tested on: Epidermal growth factor receptor (Homo sapiens), P00533 [L858R,T790M]; conditions: at 0.1 µM
[13] = tested on: Epidermal growth factor receptor (Homo sapiens), P00533 [L858R,T790M]; conditions: at 1 µM
[14] = molecular target: Ephrin type-A receptor 2 (Homo sapiens) (UniProt P29317); conditions: at 0.1 µM
[15] = molecular target: Ephrin type-A receptor 2 (Homo sapiens) (UniProt P29317); conditions: at 1 µM
[16] = molecular target: T2, Ephrin type-A receptor 3 (Homo sapiens) (UniProt P29320); conditions: at 0.1 µM
T2 sequence (whole entry): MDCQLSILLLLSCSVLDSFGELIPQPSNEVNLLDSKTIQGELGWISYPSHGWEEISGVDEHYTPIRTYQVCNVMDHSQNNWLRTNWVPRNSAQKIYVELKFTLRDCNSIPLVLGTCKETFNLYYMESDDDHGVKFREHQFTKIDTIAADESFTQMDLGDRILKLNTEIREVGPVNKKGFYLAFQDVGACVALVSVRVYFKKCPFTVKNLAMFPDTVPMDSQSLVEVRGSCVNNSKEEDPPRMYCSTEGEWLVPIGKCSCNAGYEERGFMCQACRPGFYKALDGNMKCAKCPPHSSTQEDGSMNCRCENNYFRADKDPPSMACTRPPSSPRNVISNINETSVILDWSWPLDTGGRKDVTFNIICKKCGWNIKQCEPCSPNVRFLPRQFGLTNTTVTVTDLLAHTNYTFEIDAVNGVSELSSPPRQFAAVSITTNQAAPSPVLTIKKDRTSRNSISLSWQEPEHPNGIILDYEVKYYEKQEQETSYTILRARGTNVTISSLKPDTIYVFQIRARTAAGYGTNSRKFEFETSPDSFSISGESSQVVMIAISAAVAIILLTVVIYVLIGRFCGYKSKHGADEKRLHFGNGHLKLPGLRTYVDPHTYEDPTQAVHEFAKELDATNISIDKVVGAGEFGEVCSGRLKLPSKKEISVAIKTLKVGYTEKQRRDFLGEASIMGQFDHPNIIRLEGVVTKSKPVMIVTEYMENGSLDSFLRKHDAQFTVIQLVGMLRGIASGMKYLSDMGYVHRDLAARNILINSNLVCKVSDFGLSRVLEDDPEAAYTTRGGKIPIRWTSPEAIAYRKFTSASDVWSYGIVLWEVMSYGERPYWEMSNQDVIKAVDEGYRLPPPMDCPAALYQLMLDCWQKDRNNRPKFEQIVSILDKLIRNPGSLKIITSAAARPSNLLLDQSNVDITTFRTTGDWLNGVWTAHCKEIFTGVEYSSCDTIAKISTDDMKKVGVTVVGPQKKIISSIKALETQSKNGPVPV

[17] = molecular target: T2, Ephrin type-A receptor 3 (Homo sapiens); conditions: at 1 µM
[18] = molecular target: Ephrin type-A receptor 4 (Homo sapiens) (UniProt P54764); conditions: at 0.1 µM
[19] = molecular target: Ephrin type-A receptor 4 (Homo sapiens) (UniProt P54764); conditions: at 1 µM
[20] = molecular target: T3, Ephrin type-B receptor 2 (Homo sapiens) (UniProt P29323); conditions: at 0.1 µM;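 further: reported as mean inhibition of EPHB2, from the GSK PKIS dataset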
T3 sequence (whole entry): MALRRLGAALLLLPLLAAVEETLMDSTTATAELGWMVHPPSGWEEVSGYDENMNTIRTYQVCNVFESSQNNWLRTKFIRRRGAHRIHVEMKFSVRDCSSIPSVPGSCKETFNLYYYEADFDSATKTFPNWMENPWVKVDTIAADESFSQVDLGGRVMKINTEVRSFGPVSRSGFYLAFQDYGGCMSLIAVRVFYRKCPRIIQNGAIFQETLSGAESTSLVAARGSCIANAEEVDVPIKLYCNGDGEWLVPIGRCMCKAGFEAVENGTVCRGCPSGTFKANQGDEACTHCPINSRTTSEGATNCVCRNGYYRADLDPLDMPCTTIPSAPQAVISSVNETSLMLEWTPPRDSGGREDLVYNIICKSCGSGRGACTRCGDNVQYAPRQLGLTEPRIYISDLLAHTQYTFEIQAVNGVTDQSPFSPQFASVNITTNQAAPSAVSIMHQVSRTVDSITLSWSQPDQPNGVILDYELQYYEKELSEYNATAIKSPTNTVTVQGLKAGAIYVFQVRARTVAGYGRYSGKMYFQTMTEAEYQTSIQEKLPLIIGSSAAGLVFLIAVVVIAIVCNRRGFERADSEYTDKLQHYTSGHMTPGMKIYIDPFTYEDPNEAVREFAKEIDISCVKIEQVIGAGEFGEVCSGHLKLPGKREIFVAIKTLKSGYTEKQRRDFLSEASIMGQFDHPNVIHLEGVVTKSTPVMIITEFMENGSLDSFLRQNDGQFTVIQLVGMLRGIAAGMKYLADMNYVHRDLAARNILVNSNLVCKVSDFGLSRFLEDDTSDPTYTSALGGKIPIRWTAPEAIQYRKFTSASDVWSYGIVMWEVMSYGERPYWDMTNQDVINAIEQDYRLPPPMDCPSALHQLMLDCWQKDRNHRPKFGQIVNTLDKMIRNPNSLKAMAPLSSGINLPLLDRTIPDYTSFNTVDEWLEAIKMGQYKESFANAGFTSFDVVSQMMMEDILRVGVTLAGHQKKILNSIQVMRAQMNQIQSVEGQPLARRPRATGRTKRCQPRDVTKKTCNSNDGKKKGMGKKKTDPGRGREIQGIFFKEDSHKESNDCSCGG

Sequence of Tyrosine-protein kinase CSK (Homo sapiens) (P41240 2-450 limits assumed): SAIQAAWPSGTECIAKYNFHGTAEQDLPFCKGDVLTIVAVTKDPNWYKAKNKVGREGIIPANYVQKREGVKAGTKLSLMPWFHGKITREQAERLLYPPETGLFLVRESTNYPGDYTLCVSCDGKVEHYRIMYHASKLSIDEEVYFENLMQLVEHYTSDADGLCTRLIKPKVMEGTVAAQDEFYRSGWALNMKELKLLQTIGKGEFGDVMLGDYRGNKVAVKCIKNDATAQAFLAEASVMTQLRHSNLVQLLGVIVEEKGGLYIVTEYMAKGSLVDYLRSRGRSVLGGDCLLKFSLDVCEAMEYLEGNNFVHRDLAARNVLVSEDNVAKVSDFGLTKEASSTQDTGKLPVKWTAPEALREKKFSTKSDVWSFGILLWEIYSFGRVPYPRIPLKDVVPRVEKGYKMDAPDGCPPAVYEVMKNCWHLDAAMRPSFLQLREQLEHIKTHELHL
Sequence of Epidermal growth factor receptor (Homo sapiens), P00533 [L861Q] (P00533 whole entry L861Q): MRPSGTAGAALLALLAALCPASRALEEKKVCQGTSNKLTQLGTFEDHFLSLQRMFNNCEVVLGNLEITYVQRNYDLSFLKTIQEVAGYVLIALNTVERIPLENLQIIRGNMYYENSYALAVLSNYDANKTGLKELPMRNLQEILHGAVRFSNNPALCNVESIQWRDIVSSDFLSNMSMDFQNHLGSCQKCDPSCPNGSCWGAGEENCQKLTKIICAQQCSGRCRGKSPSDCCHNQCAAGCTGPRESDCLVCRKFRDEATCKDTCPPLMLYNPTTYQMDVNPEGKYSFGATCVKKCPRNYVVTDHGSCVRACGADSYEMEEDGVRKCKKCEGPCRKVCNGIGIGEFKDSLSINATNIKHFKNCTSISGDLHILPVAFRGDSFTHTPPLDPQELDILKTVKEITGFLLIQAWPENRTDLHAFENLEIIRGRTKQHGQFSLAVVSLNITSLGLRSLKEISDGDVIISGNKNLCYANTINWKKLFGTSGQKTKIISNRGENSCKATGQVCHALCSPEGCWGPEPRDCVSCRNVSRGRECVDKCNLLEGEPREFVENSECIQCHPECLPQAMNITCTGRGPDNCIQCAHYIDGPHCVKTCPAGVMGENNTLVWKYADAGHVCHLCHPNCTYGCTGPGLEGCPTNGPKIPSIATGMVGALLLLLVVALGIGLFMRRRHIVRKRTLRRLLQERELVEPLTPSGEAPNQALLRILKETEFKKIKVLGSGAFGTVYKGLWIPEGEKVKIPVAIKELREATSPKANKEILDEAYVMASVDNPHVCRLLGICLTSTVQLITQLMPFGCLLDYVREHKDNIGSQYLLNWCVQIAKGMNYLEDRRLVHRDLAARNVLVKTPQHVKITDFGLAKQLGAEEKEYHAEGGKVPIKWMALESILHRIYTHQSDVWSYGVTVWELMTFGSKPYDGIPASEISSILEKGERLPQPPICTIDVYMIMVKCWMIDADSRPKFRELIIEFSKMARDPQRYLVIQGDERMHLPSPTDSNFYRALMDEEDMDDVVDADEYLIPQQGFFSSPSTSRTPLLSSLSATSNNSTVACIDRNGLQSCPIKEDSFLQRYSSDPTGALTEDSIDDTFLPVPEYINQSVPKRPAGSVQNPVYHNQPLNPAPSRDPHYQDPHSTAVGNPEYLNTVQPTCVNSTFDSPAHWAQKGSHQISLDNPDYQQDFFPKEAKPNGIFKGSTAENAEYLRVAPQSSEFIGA
Sequence of Epidermal growth factor receptor (Homo sapiens), P00533 [L858R] (P00533 whole entry L858R): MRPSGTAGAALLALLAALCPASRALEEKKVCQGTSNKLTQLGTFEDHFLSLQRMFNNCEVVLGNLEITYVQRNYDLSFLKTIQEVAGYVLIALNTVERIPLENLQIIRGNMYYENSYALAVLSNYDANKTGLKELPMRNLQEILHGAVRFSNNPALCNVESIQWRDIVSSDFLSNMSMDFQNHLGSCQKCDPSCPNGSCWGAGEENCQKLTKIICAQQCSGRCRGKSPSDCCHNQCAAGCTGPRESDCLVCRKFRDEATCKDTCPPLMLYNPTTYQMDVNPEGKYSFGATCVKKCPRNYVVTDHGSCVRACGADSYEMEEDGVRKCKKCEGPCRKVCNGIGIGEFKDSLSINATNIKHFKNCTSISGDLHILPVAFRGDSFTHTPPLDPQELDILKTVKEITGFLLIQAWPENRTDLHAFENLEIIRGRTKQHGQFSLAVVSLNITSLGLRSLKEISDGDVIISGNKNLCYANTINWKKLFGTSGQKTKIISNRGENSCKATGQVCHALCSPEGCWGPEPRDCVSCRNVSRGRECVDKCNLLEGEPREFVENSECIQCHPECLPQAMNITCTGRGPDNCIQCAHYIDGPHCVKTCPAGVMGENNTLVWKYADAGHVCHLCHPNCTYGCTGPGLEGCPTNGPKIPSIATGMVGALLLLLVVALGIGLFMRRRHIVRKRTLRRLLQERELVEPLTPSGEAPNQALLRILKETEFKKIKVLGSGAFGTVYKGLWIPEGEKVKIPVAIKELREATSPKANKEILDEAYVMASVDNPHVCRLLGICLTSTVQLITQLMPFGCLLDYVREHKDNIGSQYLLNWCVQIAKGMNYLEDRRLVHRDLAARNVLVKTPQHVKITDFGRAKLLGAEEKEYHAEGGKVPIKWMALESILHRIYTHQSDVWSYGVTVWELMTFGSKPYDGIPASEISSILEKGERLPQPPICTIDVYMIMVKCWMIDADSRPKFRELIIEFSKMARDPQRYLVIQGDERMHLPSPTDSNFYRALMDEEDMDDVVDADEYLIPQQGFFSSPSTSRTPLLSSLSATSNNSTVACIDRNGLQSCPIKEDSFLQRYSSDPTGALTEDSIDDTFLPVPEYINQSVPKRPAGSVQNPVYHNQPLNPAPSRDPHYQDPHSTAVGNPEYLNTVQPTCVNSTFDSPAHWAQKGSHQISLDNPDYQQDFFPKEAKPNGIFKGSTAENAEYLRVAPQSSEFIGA
Sequence of Epidermal growth factor receptor (Homo sapiens) (P00533 whole entry): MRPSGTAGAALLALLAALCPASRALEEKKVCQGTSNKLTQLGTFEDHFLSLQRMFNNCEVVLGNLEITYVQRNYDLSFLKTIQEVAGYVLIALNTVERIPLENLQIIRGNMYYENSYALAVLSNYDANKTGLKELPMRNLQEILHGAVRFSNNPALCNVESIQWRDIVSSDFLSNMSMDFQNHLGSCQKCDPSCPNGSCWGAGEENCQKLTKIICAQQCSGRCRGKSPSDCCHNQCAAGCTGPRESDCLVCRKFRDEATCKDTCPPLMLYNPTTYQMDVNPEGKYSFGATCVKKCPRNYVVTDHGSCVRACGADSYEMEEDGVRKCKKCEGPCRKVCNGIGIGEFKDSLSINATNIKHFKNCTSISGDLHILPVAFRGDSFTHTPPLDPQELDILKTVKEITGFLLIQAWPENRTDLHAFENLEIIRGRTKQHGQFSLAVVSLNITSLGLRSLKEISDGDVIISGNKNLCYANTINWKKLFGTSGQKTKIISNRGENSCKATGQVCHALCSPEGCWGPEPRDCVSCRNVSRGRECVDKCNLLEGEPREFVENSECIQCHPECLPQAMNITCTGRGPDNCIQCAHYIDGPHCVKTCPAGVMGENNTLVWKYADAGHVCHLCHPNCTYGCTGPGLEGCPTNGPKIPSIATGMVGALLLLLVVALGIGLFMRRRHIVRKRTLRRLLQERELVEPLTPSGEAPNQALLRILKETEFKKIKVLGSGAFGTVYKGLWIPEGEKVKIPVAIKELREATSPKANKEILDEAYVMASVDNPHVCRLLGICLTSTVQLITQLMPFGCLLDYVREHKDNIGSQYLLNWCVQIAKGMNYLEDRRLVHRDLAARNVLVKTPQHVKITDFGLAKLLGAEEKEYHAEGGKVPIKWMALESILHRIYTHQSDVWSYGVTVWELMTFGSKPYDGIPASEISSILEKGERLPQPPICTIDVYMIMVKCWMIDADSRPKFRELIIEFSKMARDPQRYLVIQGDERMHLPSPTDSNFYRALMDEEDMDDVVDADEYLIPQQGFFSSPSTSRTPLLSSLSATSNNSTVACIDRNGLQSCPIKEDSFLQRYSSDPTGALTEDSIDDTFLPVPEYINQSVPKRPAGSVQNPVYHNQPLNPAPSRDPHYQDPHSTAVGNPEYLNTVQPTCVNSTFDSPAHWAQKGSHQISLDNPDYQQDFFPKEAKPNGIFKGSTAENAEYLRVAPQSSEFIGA
Sequence of Ephrin type-A receptor 2 (Homo sapiens) (P29317 whole entry): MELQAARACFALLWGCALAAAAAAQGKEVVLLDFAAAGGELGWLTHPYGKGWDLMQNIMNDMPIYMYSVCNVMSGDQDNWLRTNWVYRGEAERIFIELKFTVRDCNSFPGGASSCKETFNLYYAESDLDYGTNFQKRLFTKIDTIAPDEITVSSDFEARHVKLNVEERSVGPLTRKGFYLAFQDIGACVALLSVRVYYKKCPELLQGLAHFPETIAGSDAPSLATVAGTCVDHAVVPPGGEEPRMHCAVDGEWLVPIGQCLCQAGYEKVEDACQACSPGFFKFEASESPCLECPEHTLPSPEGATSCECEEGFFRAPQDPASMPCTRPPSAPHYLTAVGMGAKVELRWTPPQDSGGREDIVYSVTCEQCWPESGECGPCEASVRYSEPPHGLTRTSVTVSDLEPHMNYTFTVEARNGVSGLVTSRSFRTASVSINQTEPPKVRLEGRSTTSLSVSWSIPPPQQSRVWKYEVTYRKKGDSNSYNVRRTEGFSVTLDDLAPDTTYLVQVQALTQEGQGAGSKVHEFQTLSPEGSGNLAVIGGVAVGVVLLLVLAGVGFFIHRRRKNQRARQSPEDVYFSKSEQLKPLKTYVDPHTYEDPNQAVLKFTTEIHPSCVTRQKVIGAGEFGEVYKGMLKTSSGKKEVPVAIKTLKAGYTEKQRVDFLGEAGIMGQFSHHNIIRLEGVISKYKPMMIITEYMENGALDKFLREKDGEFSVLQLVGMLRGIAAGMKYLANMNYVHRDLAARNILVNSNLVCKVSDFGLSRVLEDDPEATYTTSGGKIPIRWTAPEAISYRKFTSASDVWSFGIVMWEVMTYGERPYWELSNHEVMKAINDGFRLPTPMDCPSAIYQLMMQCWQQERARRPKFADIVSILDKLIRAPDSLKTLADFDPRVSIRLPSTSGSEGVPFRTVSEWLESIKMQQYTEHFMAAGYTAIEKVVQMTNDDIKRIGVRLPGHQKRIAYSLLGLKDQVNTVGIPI

Structure (SMILES)	inhibition [1]	inhibition [2]	inhibition [3]	inhibition [4]	inhibition [5]	inhibition [6]	inhibition [7]	inhibition [8]	inhibition [9]	inhibition [10]	inhibition [11]	inhibition [12]	inhibition [13]	inhibition [14]	inhibition [15]	inhibition [16]	inhibition [17]	inhibition [18]	inhibition [19]	inhibition [20]
CS(=O)(=O)CCNCc1ccc(-c2ccc3ncnc(Nc4ccc(OCc5cccc(F)c5)c(C(F)(F)F)c4)c3c2)o1	2.03%	1.18%	0.88%	12.8%	65.9%	6.6%	46.2%	20.6%	40.8%	2.44%	3.43%	-0.63%	-1.62%	0.17%	1.21%	3.24%	1.95%	8.08%	6.97%	4.21%
COc1cccc(-n2ncc3c(N/N=C/c4cccc(F)c4)ncnc32)c1	4.81%	1.22%	2.49%	0.53%	8.49%	6.62%	37.9%	2.52%	7.42%	-0.78%	0.45%	-0.32%	2.54%	-6.37%	-5.64%	-1.03%	-0.95%	4.81%	2.57%	3.17%
CS(=O)(=O)CCNCc1nc(-c2ccc3ncnc(Nc4ccc(F)c(Cl)c4)c3c2)cs1	5.64%	7.7%	10.9%											2.15%	1.65%	2.83%	4.56%	11.7%	21%	13.7%
NC(=O)c1cccc(Nc2nccc(Nc3cccc4[nH]ncc34)n2)c1	26.5%	19.9%	77.6%	2.96%	24.1%	13.4%	70.1%	3.36%	27.8%	-1.89%	-2.41%	-5.66%	8.31%	7.85%	53.6%	40.2%	72.9%	31%	81.1%	30.4%
CCN1CCC(CC(=O)Nc2n[nH]c3nc(-c4cccs4)c(Br)cc23)CC1	-4.84%	-0.58%	0.03%	1.1%	3.65%	0.06%	3.28%	-0.27%	1.14%	-1.65%	-1.12%	0.09%	-0.41%	-3.7%	-1.54%	-7.71%	-2.29%	-7.32%	-3.58%	-2.13%
COC(=O)Nc1nc2cc(Oc3ccc(NC(=O)Nc4cccc(C(=O)O)c4)cc3)ccc2[nH]1		8.64%	48.8%	-1.69%	-2.11%	2.63%	2.26%	2.15%	0.36%	1.78%	0.98%	-0.04%	1.58%	-2.05%	-4.67%	-2.34%	-2.49%	4.23%	5.32%	0.25%
CS(=O)(=O)CCN(CC#N)Cc1ccc(-c2ccc3ncnc(Nc4ccc(OCc5cccc(F)c5)c(Cl)c4)c3c2)o1	4.77%	0.7%	0.75%	69.4%	77.2%	36.5%	83.6%	41.5%	76.2%	1.04%	5.17%	-1.28%	0.73%	-5.85%	-5.32%	-2.74%	-2.11%	1.75%	5.59%	6.06%
COc1cc2c(cc1Nc1nc(N3CCc4ccccc43)c3cc[nH]c3n1)N(C(=O)CN(C)C)CC2	0.41%	0.28%	0.74%	-0.08%	1.28%	1.45%	2.18%	1.47%	-0.39%	1.57%	2.36%	3.77%	9.23%	2.22%	2.11%	2.13%	0.93%	3.39%	6.36%	2.81%
COc1cc2ncn(-c3cc(O[C@@H](C)c4ccccc4Cl)c(C(N)=O)s3)c2cc1OC	5.68%	1.33%	1.58%	0.08%	7.32%	5.96%	26.9%	3.26%	7.73%	1.35%	2.06%	1.8%	5.2%	1.55%	1.17%	1.7%	6.21%	6.22%	14.2%	7.76%
COc1cc2ncn(-c3cc(OCc4ccccc4C(F)(F)F)c(C(N)=O)s3)c2cc1OC	9.28%	7.36%	7.43%		3.5%	2.54%	13.5%	3.75%	4.35%	2%	1.9%	3.32%	4.7%	-0.41%	3.23%	-0.35%	7.13%	11.3%	23.3%	14.9%
COc1cc2ncn(-c3cc(OCc4ccccc4Cl)c(C(N)=O)s3)c2cc1OC	4.61%	0.71%	0.75%	2.48%	8.81%	1.49%	13.4%	-0.11%	5.11%	-1.99%	0.02%	-1.12%	1.19%	-2.86%	-1.31%	-1.62%	0.98%	0.5%	7.32%	2%
